Laboratory results reported in paper PMC12136788.
Residue numbers refer to the chain shown, from its start. Over roughly 5,800 sequences, “enrichment r” has its median near 0.68; the highest 2% begin near 11. For the sample, the highest values were picked, then their nearest neighbours and some sequences at random.

T1: UNK ZnF1-6 (called full-length) (human, UniProt Q9C0B0 30-357)
T1 sequence: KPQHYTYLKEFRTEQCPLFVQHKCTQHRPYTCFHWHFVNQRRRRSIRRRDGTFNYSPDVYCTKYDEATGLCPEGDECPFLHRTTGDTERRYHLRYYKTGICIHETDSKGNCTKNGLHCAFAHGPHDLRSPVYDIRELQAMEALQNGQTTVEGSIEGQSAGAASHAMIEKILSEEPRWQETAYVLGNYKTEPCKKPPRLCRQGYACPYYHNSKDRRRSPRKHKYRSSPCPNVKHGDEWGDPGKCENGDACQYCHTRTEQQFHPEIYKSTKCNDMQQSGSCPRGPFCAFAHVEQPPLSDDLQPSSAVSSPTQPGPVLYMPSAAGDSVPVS

B1: chr6:43570573:43570674:-|CDS|ENSG00000124571|unk|FALSE|unique (ssRNA)
RNA: GGGAGUUCUACAGUCCGACGAUCGGUGUAGGAAACACAGACAGAAUUGGUGAUGUUUAUCCUUUUGCGACUGGCAGAGGAUGUAGUGACUUUUCAGACACUUCCCCCUCAAAGAAGAAGGGACAUCCAGCAAACAUUAACCCACAACAGAGGAUUGAGCAUCA
B2: chr11:73394502:73394603:+|CDS|ENSG00000054967|msi1|total|mutant (ssRNA)
RNA: GGGAGUUCUACAGUCCGACGAUCCACCAUCUCCACACCGUGCAGGGCCUGGCCUCGCUCUCUGGCCCCUGCUGCUCCCGCUGCCGCCAGAAGAAGUGGCCCGAGGUGCUGCUGUCCCCUGAGGCUGCCGCCGCCACUACUCCUCAACAGAGGAUUGAGCAUCA
B3: chr3:107805913:107806014:+|3pUTR|ENSG00000114439|msi1_unk|FALSE|overlapping (ssRNA)
RNA: GGGAGUUCUACAGUCCGACGAUCUACAUGGAGAUUUAAGUUUAAGAUGGUUUAUAUAAUAGGUUAUACCUACAUUUAUAUUGUAGAAUAAAUAUUAAAAAGCCUGUUCCAGAGACUCCCAAGCAGCCUGGGCAGGCAGAUGUACAACAGAGGAUUGAGCAUCA
B4: chr8:144773268:144774605:-|CDS|ENSG00000196378|control|control|control (ssRNA)
RNA: GGGAGUUCUACAGUCCGACGAUCCACCAGAGGAUUCACACUGGGGAGAAACCCUACAAGUGUGGGGAGUGUGGGAAGCACUUUAGCGCCUACUCUUCCCUGAUUUAUCACCAGAGAAUCCACACCGGAGAGAAACCCUAUAAACAACAGAGGAUUGAGCAUCA
B5: chr7:123692404:123692516:-|CDS|ENSG00000106299|unk|total|mutant (ssRNA)
RNA: GGGAGUUCUACAGUCCGACGAUCCCUGCCUUCUGAUGGGGACCAUCAGGUUCCAACUACUGCAGGAAACAAAGCAGCUCUUUCCGAUCAAAUCCGAGAGGGUGCUCAGCUAAAAAAAGUGGAGCAGAACAGUCGGCCAGUGUCCAACAGAGGAUUGAGCAUCA
B6: chr2:32377587:32377702:+|CDS|ENSG00000115760|unk|FALSE|unique (ssRNA)
RNA: GGGAGUUCUACAGUCCGACGAUCGGUGAAAUGUCAGUAUAUCUCUGCUGUGGAUAAAGUUAUAUUUGUGGAUGAUUAUGCAGUAGGGUGUAGGAAGGACCUUAAUGGAAUCUUGUUGUUAGACACUGCUCUGCAAACUCCAGUCAACAGAGGAUUGAGCAUCA
B7: chr15:69268886:69268987:+|CDS|ENSG00000138604|unk|total|mutant (ssRNA)
RNA: GGGAGUUCUACAGUCCGACGAUCGGAGUUAAAGCUGUGUUUAUGAAUAAACAUGACUGGUAUGAAGAAUAUCCAACCACACCCCGCUCUUUUGUUUUAAAUGGCUUUAUGUAUUCUUUAAUUGGGCUGUAUGACUUAAAAGAACAACAGAGGAUUGAGCAUCA
B8: ENSG00000107863:be:win_3351|CDS|ENSG00000107863|bound_else_gene|NA|bound_elsewhere_windowed (ssRNA)
RNA: GGGAGUUCUACAGUCCGACGAUCAAAAGACAAAGGCACAUGGAGAAAAGGCAUUCCAAGUAUCAUGAGAAAGACAUUUGAGAAAAAGCCAACUGCUACAGGAACUUUCGGCGUCCGACUAGAUGACUGCCCACCAGCUCAUACCAACAGAGGAUUGAGCAUCA
B9: chr5:75599425:75599511:+|3pUTR|ENSG00000122008|msi1_unk|total|mutant (ssRNA)
RNA: GGGAGUUCUACAGUCCGACGAUCGAACCGCUUAAUUAAGAACUCACAGACUUUGACAAAGUGGUAACCCGACUUUUAAUUACCCGAUUCUUCAAAUCCGGCUUAAUGCCUGCCCGCAUGCCAAUCCAAUCCCAUGACUGAUGUCAACAGAGGAUUGAGCAUCA
B10: ENSG00000172071:stop:overlap|stop_codon|ENSG00000172071|stop_codon|NA|stop_codon (ssRNA)
RNA: GGGAGUUCUACAGUCCGACGAUCCAUCGGGAACAAAACAUUCAAGACAGUCCAACAACUCCCAUAGCCCUUUGCCAAGCAAUUAGCCUUAAGUUGUGCUAGCAACCCUAAUAGGUGAUGCAGAUAAUAGCCUACUUCUUAGAACAACAGAGGAUUGAGCAUCA
B11: chr1:235448940:235449205:-|3pUTR|ENSG00000162885|unk|FALSE|unique (ssRNA)
RNA: GGGAGUUCUACAGUCCGACGAUCAAUAGAGAAUUCCAUUAAAACUAGUCUUAUGACAGAUAUUAACUGUGUUCAGAUUUUAUUAGGCUAGCUAGUUUCUUUCUAUUUAAUAUUUAAAUCUUAUCAUGAAAUGCAGUGAUGAGCCAACAGAGGAUUGAGCAUCA
B12: chr10:92030311:92030412:+|3pUTR|ENSG00000095564|unk|FALSE|unique (ssRNA)
RNA: GGGAGUUCUACAGUCCGACGAUCAUAUAAGAUUGAAACUGUAAAAUAUAUGCAACUGUGUGUUAUUUGUAGGAAAUGGUCACUAGAAAGAGCAAAAGAUUAUUCAGGUAUACAGGUUUUUUUUCAUUGUUUAGGAUUUUAACUCAACAGAGGAUUGAGCAUCA
B13: chr5:75599425:75599511:+|3pUTR|ENSG00000122008|msi1_unk|FALSE|overlapping (ssRNA)
RNA: B9 RNA with C27U, C28A, C68U, C69A, C83U, C84A, C97U, C98A, C113U, C114A
B14: chr4:140550230:140550341:+|CDS|ENSG00000179387|unk|FALSE|unique (ssRNA)
RNA: GGGAGUUCUACAGUCCGACGAUCGAAUUUGACAAGUUUUGGUUUGAAGAAGAACCAGAAAGCAUUAUGUAUUUCAAUUUGUAUAGAGAGAAGUUUCAUGAAAAGAUUAAAGGACUUUUACUGGAUUGUAAUGUAGCACUUACUCAACAGAGGAUUGAGCAUCA
B15: chr1:235448940:235449205:-|3pUTR|ENSG00000162885|unk|total|mutant (ssRNA)
RNA: B11 RNA with U26C, A27C, U45C, A46C, U83C, A84C, U88C, A89C, U92C, A93C
B16: chr1:150220393:150220494:-|3pUTR|ENSG00000143401|msi1_unk|total|mutant (ssRNA)
RNA: GGGAGUUCUACAGUCCGACGAUCAUUGUAUGCCGAGAAAAAUUUUCAUUGACUCCCAUUGUGGAAUUCCCCCGCAAUUUAUUCCGACUUAAUUUUUUAAAUUCAAGCUUACUGUAUCCGUCAUUUUCCGCCCAUAAUUAAAACCAACAGAGGAUUGAGCAUCA
B17: chr1:150220393:150220494:-|3pUTR|ENSG00000143401|msi1_unk|FALSE|overlapping (ssRNA)
RNA: B16 RNA with C32U, C33A, C71U, C72A, C83U, C84A, C117U, C118A, C127U, C128A
B18: chr2:167954955:167954998:-|3pUTR|ENSG00000198648|msi1_unk|FALSE|overlapping (ssRNA)
RNA: GGGAGUUCUACAGUCCGACGAUCGUUGUAUUUAGAAAUUAAUAUACUUAUAAAAUUAAGAUUUAUUAGCCAAACUUGAAUUCUAGUUUUAAAACUGACUGUGAAUUUUAUUUUUCAUAUAUUUAUGCAUUACACACCUUAGCUCAACAGAGGAUUGAGCAUCA
B19: chrX:85861749:85861850:-|3pUTR|ENSG00000188419|msi1|FALSE|unique (ssRNA)
RNA: GGGAGUUCUACAGUCCGACGAUCCUAAUUUAAAAUUUCAGAAAAUGCUAUUAAAGAAUUUUGAUUCAAGUAUUUAAACUGUUUAGUUAUGCAUGCUUCUUAUUAACCGAAAAUGAUAAUACCAUUUAGUUUAGUGAUCAGUAUCAACAGAGGAUUGAGCAUCA
B20: chr2:167954955:167954998:-|3pUTR|ENSG00000198648|msi1_unk|total|mutant (ssRNA)
RNA: B18 RNA with U32C, A33C, U66C, A67C, U83C, A84C, U139C, A140C
B21: chr2:27433287:27433389:+|CDS|ENSG00000115216|unk|FALSE|unique (ssRNA)
RNA: GGGAGUUCUACAGUCCGACGAUCUUCCAGCAUGUCGGAGGGGGAGUCCCAGACAGUACUUAGCAGUGGCUCAGACCCAAAGGUAGAAUCCUCAUCUUCAGCUCCUGGCCUGACAUCAGUGUCACCUCCUGUGACCUCCACAACCAACAGAGGAUUGAGCAUCA
B22: chr8:6811200:6812339:-|CDS|ENSG00000275591|control|control|control (ssRNA)
RNA: GGGAGUUCUACAGUCCGACGAUCAUGUAGAGGCUUCUGCCCCAGUGCAGGCUUCCCUGGAAGAACCCUCAGUAUCUCAGAGCUAGAGGAGCCGCUGGAGCCCAAAAGGGAGCUAAGUCACCAUGCAGCUGUUGGUGUGUGGGUCAACAGAGGAUUGAGCAUCA

Molecular target: T1, UNK ZnF1-6 (called full-length)
Assay: nsRBNS (natural sequence RNA bind-n-seq); RBNS binding buffer (assumed for nsRBNS): 25 mM Tris pH 7.5, 150 mM KCl, 3 mM MgCl2, 0.01% Triton X-100, 500 ug/ml BSA, 20 U/ml SUPERase-In, 4 C; UNK is unkempt and MSI1 is Musashi-1; names of the RNAs are library labels; protein concentration not given here; high values mean tight binding

Binder | binding signal [enrichment R]
B1 | 0.529
B2 | 0.888
B3 | 1.89
B4 | 0.587
B5 | 0.493
B6 | 0.488
B7 | 0.547
B8 | 0.507
B9 | 0.537
B10 | 1.57
B11 | 35.6
B12 | 3.36
B13 | 38.5
B14 | 0.651
B15 | 2.39
B16 | 2.56
B17 | 228
B18 | 15.2
B19 | 2.27
B20 | 3.43
B21 | 0.848
B22 | 0.868
